Laboratory results: publication PMC8384837, “Expanding the binding specificity for RNA recognition by a PUF domain”
Positions count from the first letter of the chain named.

Assays:
Assay in all cases: yeast three-hybrid, YBZ-1, SC-Leu-His + 0.5 mM 3-AT, 4 days
Details in all cases: tags: N-Gal4 AD-HA kept; label: inside an RPR1-promoter hybrid RNA with tandem MS2 sites; ssRNA
[1] = target: T1, PUM1 PUF domain R6-GFE (Homo sapiens, UniProt Q14671 828-1176, N1043G;Y1044F;Q1047E)
T1 sequence: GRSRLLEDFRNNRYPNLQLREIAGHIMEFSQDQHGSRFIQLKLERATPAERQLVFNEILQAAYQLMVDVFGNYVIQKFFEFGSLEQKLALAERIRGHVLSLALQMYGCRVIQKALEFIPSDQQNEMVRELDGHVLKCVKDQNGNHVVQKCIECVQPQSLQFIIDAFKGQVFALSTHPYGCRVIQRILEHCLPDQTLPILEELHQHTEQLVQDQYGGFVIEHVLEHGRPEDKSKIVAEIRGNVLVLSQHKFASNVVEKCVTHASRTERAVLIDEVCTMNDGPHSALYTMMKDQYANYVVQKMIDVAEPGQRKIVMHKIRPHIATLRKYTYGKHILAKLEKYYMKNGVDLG
How it was run: (§1)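 Pumilio-1 PUF domain libraries, randomized (NNK) at the three base-contacting residues of each repeat, were co-expressed with matching RNA elements from a centromeric plasmid in strain YBZ-1 (LexA–MS2 coat fusion, HIS3 reporter). Transformants were plated on SC-Leu (input) and SC-Leu-His + 0.5 mM 3-AT (selection) for four days, and repeat regions were PCR-amplified and Illumina-sequenced. The interaction score is the log2 change in variant frequency from input to selection, with pseudocount 1 where absent.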

[2] = target: PUM1 PUF domain R5-RRC (Homo sapiens, UniProt Q14671 828-1176, C1007R;Q1011C)
How it was run: as §1

[3] = target: PUM1 PUF domain R5-MGR (Homo sapiens, UniProt Q14671 828-1176, C1007M;R1008G;Q1011R)
How it was run: as §1

[4] = target: PUM1 PUF domain R5-SGS (Homo sapiens, UniProt Q14671 828-1176, C1007S;R1008G;Q1011S)
How it was run: as §1

[5] = target: T2, PUM1 PUF domain R6-AYM (Homo sapiens, UniProt Q14671 828-1176, N1043A;Q1047M)
T2 sequence: T1 sequence with G216A, F217Y, E220M
How it was run: as §1

[6] = target: PUM1 PUF domain R8-KWH (Homo sapiens, UniProt Q14671 828-1176, N1122K;Y1123W;Q1126H)
How it was run: as §1

[7] = target: PUM1 PUF domain R3-APM (Homo sapiens, UniProt Q14671 828-1176, C935A;R936P;Q939M)
How it was run: as §1

[8] = target: PUM1 PUF domain R4-CPN (Homo sapiens, UniProt Q14671 828-1176, N971C;H972P;Q975N)
How it was run: as §1

[9] = target: PUM1 PUF domain R3-RAH (Homo sapiens, UniProt Q14671 828-1176, C935R;R936A;Q939H)
How it was run: as §1

[10] = target: PUM1 PUF domain R1-MYR (Homo sapiens, UniProt Q14671 828-1176, S863M;R864Y;Q867R)
How it was run: as §1

## GGCUAGAACUAGUGGAUCCCCCGGCGCCCGGCGGCUCGAGCCCGGGUAAGUGGAAAUAGUCUGCAUGCCGCCGGGCGCCAUGCCUGCAGGUCGACUCUAGAAAACAUG
[1]
  binding signal: 5.67 log2 enrichment (interaction score)

## GGCUAGAACUAGUGGAUCCCCCGGCGCCCGGCGGCUCGAGCCCGGGUAAGUGUCAAUAGUCUGCAUGCCGCCGGGCGCCAUGCCUGCAGGUCGACUCUAGAAAACAUG
[2]
  binding signal: 3.9 log2 enrichment (interaction score)
[3]
  binding signal: 3.14 log2 enrichment (interaction score)

## GGCUAGAACUAGUGGAUCCCCCGGCGCCCGGCGGCUCGAGCCCGGGUAAGUGUGAAUAGUCUGCAUGCCGCCGGGCGCCAUGCCUGCAGGUCGACUCUAGAAAACAUG
[4]
  binding signal: 2.71 log2 enrichment (interaction score)
[2]
  binding signal: 1.37 log2 enrichment (interaction score)

## GGCUAGAACUAGUGGAUCCCCCGGCGCCCGGCGGCUCGAGCCCGGGUAAGUGUAAAUAGUCUGCAUGCCGCCGGGCGCCAUGCCUGCAGGUCGACUCUAGAAAACAUG
[5]
  binding signal: 4.27 log2 enrichment (interaction score)
[6]
  binding signal: 4.79 log2 enrichment (interaction score)
[7]
  binding signal: 2.44 log2 enrichment (interaction score)
[8]
  binding signal: 3.19 log2 enrichment (interaction score)
[2]
  binding signal: 2.21 log2 enrichment (interaction score)
[3]
  binding signal: 1.08 log2 enrichment (interaction score)

## GGCUAGAACUAGUGGAUCCCCCGGCGCCCGGCGGCUCGAGCCCGGGUAAGUGUAAUUAGUCUGCAUGCCGCCGGGCGCCAUGCCUGCAGGUCGACUCUAGAAAACAUG
[9]
  binding signal: 3.61 log2 enrichment (interaction score)

## GGCUAGAACUAGUGGAUCCCCCGGCGCCCGGCGGCUCGAGCCCGGGUAAGUGUAAAUCGUCUGCAUGCCGCCGGGCGCCAUGCCUGCAGGUCGACUCUAGAAAACAUG
[10]
  binding signal: 3.82 log2 enrichment (interaction score)

## GGCUAGAACUAGUGGAUCCCCCGGCGCCCGGCGGCUCGAGCCCGGGUAAGUGUUAAUAGUCUGCAUGCCGCCGGGCGCCAUGCCUGCAGGUCGACUCUAGAAAACAUG
[2]
  binding signal: 4.61 log2 enrichment (interaction score)

## GGCUAGAACUAGUGGAUCCCCCGGCGCCCGGCGGCUCGAGCCCGGGUAAGUGUAAAUUGUCUGCAUGCCGCCGGGCGCCAUGCCUGCAGGUCGACUCUAGAAAACAUG
[10]
  binding signal: 3.58 log2 enrichment (interaction score)
